Screen size: about 300,000 compounds; about 3,200 (1.1%) were called active. Only a selection was taken, and actives are over-represented in it overall. Unmarked numbers belong to inactive results. No stated cut-off is given here; in the data, active means inhibition above about 75%; inconclusive means no clear call, values can overlap the other calls; inactive means below that; tested in HMLE shEcad cells.

The nature of the experiment: cancer stem cell viability inhibitors, primary screen, luminescence (AID 2717). The settings on record: cancer stem cell-like cells viability, at 7.5 µM, active compounds read high.
In general, inhibition refers to the relative decrease from the control value, in per cent. `O=C1C2(Cl)C3(Cl)C4(Cl)C(Cl)(Cl)C5(Cl)C3(Cl)C1(Cl)C5(Cl)C24Cl` (stereo not given): the inhibition was 101% (active).
Turning to `COC(=O)C1=C(c2ccc(-c3ccccc3)c(F)c2)C[C@@H]2CC[C@H]1N2C(=O)NCc1ccc(F)cc1`, the inhibition was 36.3%.
The figure for `CCC1(C)CC(CCNCc2ccc(N(C)C)cc2)(c2ccc(F)cc2)CCO1` (stereo not given) is 15%.
`CCCCCCCCCCCCn1ccc(=N)cc1`: the inhibition was 102% (active).
The figure for `COC(=O)C1=C(c2ccc(F)cc2OCc2ccccc2)C[C@@H]2CC[C@H]1N2C(=O)NCc1ccc2[nH]ccc2c1` is 9.97%; for `C[C@]12CCC3C(CC[C@H]4C[C@@H](O)CC[C@]34C)C1CC[C@@H]2O` (stereo not given in full) it is -19.5%.
Consider `O=C1NC(=O)N(CCc2ccc(F)cc2)C(=O)/C1=C/C=C/c1ccccc1`, for which the inhibition is 89.8% (active).
On to `O=C(O)C1CSC(c2cccnc2)N1` (stereo not given), for which the inhibition was -4.58%.
With `N#Cc1ccc(Cn2cc(C(=O)c3ccco3)c3ccccc32)cc1`, the inhibition was 6.82%.
In the case of `C[C@]12CC[C@H](O)CC1=C([N+](=O)[O-])CC1C2CC[C@@]2(C)C1CC[C@@H]2O` (stereo not given in full), the inhibition was 19.8%.
On to `COC(=O)C1=C(c2c(C)noc2C)C[C@@H]2CC[C@H]1N2C(=O)NCc1ccc2c(c1)OCO2`, for which the inhibition is 2.81%.
For `Cc1ccc(P(=S)(c2ccc(C)o2)N2CCOCC2)o1`, the inhibition is 76.5% (active).
Then `COc1ccc(Br)cc1CNCCc1cccc(Cl)c1`, with 35.5%.
For `Cc1ccc(-n2c(C)cc(/C=C3\C(=O)NC(=O)N(C)C3=O)c2C)cc1C`, the inhibition was -18.6%.
Turning to `CC(Cc1ccccc1)NCCC(c1ccccc1)c1ccccc1` (stereo not given), the inhibition is 86.3% (active).
The figure for `N=c1ccccn1Cc1ccccc1` is 1.97%.
Turning to `COC(=O)C1=C(c2cccc(OCc3ccccc3)c2)C[C@@H]2CC[C@H]1N2C(=O)NCc1ccc(Br)cc1`, the inhibition was 30%.
Turning to `O=C1NC(=O)N(Cc2ccco2)C(=O)/C1=C\c1ccc(-c2ccc(F)cc2)o1`, the inhibition was -3.26%.
Take `COC(=O)C1=C(c2ccc(F)cc2OCc2ccccc2)C[C@@H]2CC[C@H]1N2C(=O)NCc1ccc(Cl)cc1`: the inhibition is 15.5%.
On to `C[C@]12CCC3C(CC[C@H]4C[C@@H](O)CC[C@]34C)C1C[C@@H](O)[C@H]2O` (stereo not given in full), for which the inhibition was -9.01%.
As for `Nc1ccc([N+](=O)[O-])cc1`, the inhibition is 22.2%.
Take `C[C@]12CC[C@H](O)C[C@H]1CC[C@@H]1C2CC[C@]2(C)[C@@H](C3=CC(=O)OC3)[C@@H](O)C[C@]12O` (stereo not given in full): the inhibition was 85% (active).
With `COC(=O)C1=C(c2ccccc2OCc2ccccc2)C[C@@H]2CC[C@H]1N2C(=O)NCc1ccc(OC)cc1`, the inhibition was 6.19%.
Turning to `CCC(=O)c1ccc(OCC(=O)N2CCN(CC(=O)Nc3ccc(C)cc3)CC2)cc1`, the inhibition was -4.41%.
For the compound `CC(=O)NC(=O)NC(C)Cc1ccccc1` (stereo not given), the inhibition is -9.41%.
Then `COc1ccc(-c2nn(CCC#N)cc2C(=O)O)cc1`, with 1.09%.
For `CC(Cc1cccs1)NCc1ccc(Cl)cc1` (stereo not given), the inhibition was -5.86%.
Then `COC(=O)C1=C(c2ccc(Cl)c(C(F)(F)F)c2)C[C@@H]2CC[C@H]1N2C(=O)NC1CC1`, with -14.7%; and `CC(Cc1ccccc1)NC=O` (stereo not given), with -4.89%; and `O=C(O)COc1ccccc1/C=C1\C(=O)NC(=O)N(CCC2=CCCCC2)C1=O`, with -7.06%.

Values taken from PubChem BioAssay AID2717 (Broad Institute, 2010).
